Columns and labels:
Type in all cases: functional
Plasmodium falciparum [1] = assay: GSK_TCMDC: Inhibition of Plasmodium falciparum 3D7 in whole red blood cells, using parasite LDH activity as an index of growth. Test compounds present at 2uM
Plasmodium falciparum [2] = assay: GSK_TCMDC: Inhibition of Plasmodium falciparum Dd2 in whole red blood cells, using parasite LDH activity as an index of growth. Test compounds present at 2uM
HepG2 = assay: GSK_TCMDC: Percent inhibition of human HepG2 cell line. Test compounds present at 10uM.

Row | SMILES | Inhibition (Plasmodium falciparum [1]) | Inhibition (Plasmodium falciparum [2]) | Inhibition (HepG2)
1 | Cc1cc(NCC(c2ccccc2)c2ccccc2)nc(NCc2ccc(C(F)(F)F)cc2)n1 | 100% | 79% | 29%
2 | CC1CCN(CCCNc2ccc(C(=O)Nc3ccc(C(F)(F)F)cc3)cc2[N+](=O)[O-])CC1 | 100% | 100% | 62%
3 | CCCN1CCN(CCCNC(=O)c2cc3c(-c4ccc(Cl)cc4)nn(C)c3s2)CC1 | 88% | 20% | 46%
4 | Cc1cc(N[C@@H](Cc2ccccc2)C(=O)NCCc2ccccc2)nc(NCCc2ccc(F)cc2)n1.O=C(O)C(F)(F)F | 99% | 89% | 9%
5 | O=[N+]([O-])c1ccc2nc(Nc3ccc(Cl)c(Cl)c3)c(Nc3ccc(Cl)c(Cl)c3)nc2c1 | 100% | 99% | 1%
6 | CN1CCC(C(=O)Nc2cccc(-c3cccc(-c4nc5cc(F)ccc5[nH]4)c3)c2)CC1 | 100% | 27% | 32%
7 | O=C(CC1CCCCC1)NCC(NCCCNc1cc(=O)c2ccccc2[nH]1)c1cc(Br)cc(Br)c1 (stereo not given) | 95% | 52% | 8%
8 | COc1ccc(C(=O)N2CCc3cc4nccc(N5CCN6CCC[C@H]6C5)c4cc32)cc1 | 98% | 50% | 1%
9 | COc1ccc2[nH]ccc(=NN=Cc3ccc(N(C)C)cc3)c2c1 | 100% | 95% | 4%
10 | CC[C@H](C)CNC(=O)c1cncc(-c2ccc(CNCCCc3ccccc3)cc2)c1.O=C(O)C(F)(F)F | 100% | 99% | 19%
